Compound activity (PubChem)
Sampled rows, rich in hits. Any-hit rate of the full collection: about 1.2%.
RXFP1 agonist = agonists of human relaxin receptor RXFP1; Q9HBX9; HEK293T-RXFP1 cAMP TR-FRET, 30 min; response scale: percent of porcine relaxin response, buffer zero; Potency, µM (highest dose often 57.5 µM), for the others: at the top dose activation, actives largely listed as activators; 0.3% of 370,000 active; AID 2676; active means well fitted activation curve with a large enough effect; inconclusive means small, poorly fitted or top-dose-only effect; further: potency means the concentration at half of the fitted maximal effect; on the % scale 0 is the no-effect control and ±100 the full control effect; nearly all actives have a fitted effect of over 60% in size
Target sequence (Q9HBX9 whole entry, looked up): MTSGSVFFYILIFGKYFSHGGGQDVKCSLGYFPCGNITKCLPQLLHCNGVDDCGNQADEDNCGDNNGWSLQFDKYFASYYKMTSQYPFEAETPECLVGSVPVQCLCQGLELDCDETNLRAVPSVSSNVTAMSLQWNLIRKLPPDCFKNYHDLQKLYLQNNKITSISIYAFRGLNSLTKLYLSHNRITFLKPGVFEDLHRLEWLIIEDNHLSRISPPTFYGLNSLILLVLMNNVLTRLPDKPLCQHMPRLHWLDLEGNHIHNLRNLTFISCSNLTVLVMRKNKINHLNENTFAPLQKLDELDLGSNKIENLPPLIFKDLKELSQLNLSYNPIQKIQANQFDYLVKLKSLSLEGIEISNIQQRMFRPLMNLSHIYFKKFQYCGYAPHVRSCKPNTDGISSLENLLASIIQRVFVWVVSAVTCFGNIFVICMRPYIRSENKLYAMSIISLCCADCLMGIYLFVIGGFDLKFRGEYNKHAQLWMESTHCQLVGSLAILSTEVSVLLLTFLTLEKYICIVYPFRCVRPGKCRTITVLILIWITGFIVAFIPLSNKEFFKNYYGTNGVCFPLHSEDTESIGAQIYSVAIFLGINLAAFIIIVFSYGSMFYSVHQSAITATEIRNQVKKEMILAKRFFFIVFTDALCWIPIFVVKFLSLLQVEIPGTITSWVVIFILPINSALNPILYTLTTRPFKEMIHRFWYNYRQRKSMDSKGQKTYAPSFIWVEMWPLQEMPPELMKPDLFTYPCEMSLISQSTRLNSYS
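cAMP rise read by TR-FRET after 30 min, 37C compound exposure (up to 58 uM) in RXFP1-transfected HEK293 cells with Ro 20174 present. EC50 from Hill-equation fits, with 29 nM porcine relaxin as 100% and buffer as basal.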
gsp ag = activates gsp, the McCune-Albright syndrome mutation | gsp mutant cells, cAMP HTRF, 30 min | Potency, µM (series often up to 76.9 µM), without a hit: top-dose activation (cAMP increase), hits mostly activators | 0.13% of 340,000 active | AID 624287; active means well fitted activation curve with a large enough effect; inconclusive means small, poorly fitted or top-dose-only effect, or another doubt; inactive means no such curve, though single readings can be large or run the other way; cell line not stated here;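 further: phosphodiesterase inhibitor Ro 20-1724 added with compounds to block cAMP breakdown; potency means the concentration at half of the fitted maximal effect; nearly all actives have a fitted effect of over 60% in size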
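Cells stably selected in G418 were plated at 2000/well, grown 16-24 hr, then given compounds in DMSO with the PDE inhibitor […] (300 uM solution added) for 30 min at 37C; cAMP was read by HTRF.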
gsp antagonist = antagonizes gsp, the McCune-Albright syndrome mutation. gsp-mutant cells, cAMP HTRF, 30 min. Potency, µM (doses to about 76.9 µM), for inactives: at the highest dose activity change, negative = inhibition, hits mostly inhibitors. 0.4% of 340,000 active; calls by dose curve; cell line not stated here;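 further: intracellular cAMP measured with PDE inhibitor Ro 20-1724 present during compound exposure; potency means the concentration at half of the fitted maximal effect; on the % scale 0 is the no-effect control and ±100 the full control effect; nearly all actives have a fitted effect of over 65% in size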
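Measurement of cellular cAMP by homogeneous time-resolved fluorescence following a 30 min compound exposure at 37C. The PDE inhibitor […] was present throughout; the assay buffer was DPBS with 0.05% BSA and 0.005% Tween 20.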
RXFP1 antagonist = antagonists of human relaxin receptor RXFP1; activity change, negative = inhibition, % at 57.5 µM; 0.59% of 350,000 active; HEK293-RXFP1, relaxin-stimulated cAMP HTRF, 30 min; stronger effect = lower value; Q9HBX9;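 active means activity change of -60% or lower, but not beyond a set lower limit; inconclusive means change between -60% and -40%, or beyond the set limit; inactive means change above -40%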; further: on the % scale 0 is the no-effect control and ±100 the full control effect
pAkt inh = blocks phosphorylation of Akt. Neuro2A IGF-stimulated pAkt S473 HTRF, 20 min; stronger effect = lower value. activity change, % for hits at 50 µM. 0.32% of 360,000 active; in the data active means activity change below about -80%; inconclusive means mostly about -51% to -80%; further: on the % scale 0 is the no-effect control and ±100 the full control effect
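Neuro2A cells (4,500/well, DMEM with 0.5% FBS) were treated with compound at a single 50 µM final concentration, stimulated with 6 nM IGF for 20 min at 37 °C, and lysed. Phospho-Akt Ser473 was read by HTRF as 665/615 ratio ×10^4.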
An asterisk follows results filed as active; i = inactive; u = inconclusive; x = not tested or not shown; [ ] = another dose, or the depositor's remark.

SMILES | RXFP1 agonist | gsp ag | gsp antagonist | RXFP1 antagonist | pAkt inh
COc1ccc(OC)c(-c2noc(N3CCN(c4cc(C)ccc4C)CC3)n2)c1 | 0% | x | x | x | x
O=C(/C=C/c1ccccc1Cl)c1ccccc(=O)c1O | 5% | -58% | 4% | -79* | i
O=C(c1ccccc1)C(CCC(CN1CCOCC1)C(=O)c1ccccc1)CN1CCOCC1 (configuration not stated) | 1% | 13% | 12%[15.4 µM] | -68* | i
CCN(CC)S(=O)(=O)c1ccc(NC(=S)Nc2ccccc2)cc1 | -2% | -4% | 11% | 7 | i
CC(c1ccccc1)N(CCC(c1ccccc1)C1CCOC(C)(C)C1)C(=O)c1ccco1 (configuration not stated) | 1% | -20% | u | u | i
Cc1ccc(-n2c(O)c(/C=N/Nc3ccc(S(=O)(=O)N4CCOCC4)cc3[N+](=O)[O-])c3ccccc3c2=O)c(C)c1 | 0% | -27%[15.4 µM] | 40µM* | -94* | i
CC(=O)c1c(C)[nH]c(C(=O)OCC(=O)Nc2cc(Cl)ccc2[N+](=O)[O-])c1C | 0% | u | 35µM* | -13 | i
COc1cc(C2C(C#N)=C(N)Oc3c2ccc2ccccc32)ccc1OCC(=O)Nc1cccc(C)c1 (configuration not stated) | -2% | 25%[15.4 µM] | 2% | -78* | i
Cc1ccc(NC(=O)CSc2nnc3nc(C)cc(C)n23)cc1 | 11% | x | x | 2 | x
Cn1c(CNc2nc(-c3ccccc3)cs2)nnc1SCC(=O)OC1CCCCC1 | -1% | -35% | -20% | -6 | i
CCOc1ccc(C(=O)Nc2ccc(C(F)(F)F)n(C)c2=O)cc1 | 4% | 28µM* | 3% | 5 | i
COc1ccc(C2c3ccc4ccccc4c3Oc3ncn(CCN(C)C)c(=N)c32)cc1 (configuration not stated) | 2% | 7% | 5% | -108* | i
Cc1nnc(NC(=O)CSc2cn(Cc3ccccc3)c3ccccc23)s1 | 0% | 16µM* | -13% | -8 | i
NC(=O)c1nsc(C(=O)N(CC(=O)NC2CCCC2)c2ccc(F)c(Cl)c2)c1N | 1% | -19% | 5% | -65* | i
COc1ccc(CCNC(=O)C(C)n2nc(C)c3sc4ccccc4c3c2=O)c(OC)c1 (configuration not stated) | 4% | x | x | -14 | x
O=C(Nc1ccc(S(=O)(=O)N2CCOCC2)cc1)c1cc(Cl)ccc1NS(=O)(=O)c1ccc(Cl)s1 | x | x | x | -34 | x
CCCCOC(=O)Nc1ccc(OC)cc1S(=O)(=O)N1CCOCC1 | 1% | -46% | -12% | -1 | -110%*
CCS(=O)(=O)c1oc(-c2ccc(F)cc2)nc1S(=O)(=O)c1ccc(Br)cc1 | 1% | x | x | -102* | x
CCOc1ccc2oc(=O)cc(CN3CCN(c4cc(C)ccc4C)CC3)c2c1 | -1% | x | x | -5 | x
Cc1ccc(NC2=NCC(=O)N2C2CCCC2)cc1C | -2% | -30%[15.4 µM] | 3% | -69* | i
Nc1nonc1-n1nnc(C(=O)N/N=C/c2cccnc2)c1CSc1ccccc1 | 0% | -81% | -22% | -6 | i
CNC(=O)c1nnsc1S(=O)(=O)c1ccc(Cl)cc1 | -3% | 1% | -1% | -83* | i
O=C(Nc1c(C(=O)Nc2ccccc2)cnn1-c1ccccc1)c1ccco1 | -2% | -35% | -12% | -5 | i
Fc1ccc(Br)cc1C1C=C(c2ccc(Br)s2)Nc2ncnn21 (configuration not stated) | 9% | -6% | u | -68* | i
CCCC(=O)NC(c1cccs1)c1cc([N+](=O)[O-])c2cccnc2c1O (configuration not stated) | 0% | 21%[15.4 µM] | -24% | -66* | i
SMILES | RXFP1 agonist | gsp ag | gsp antagonist | RXFP1 antagonist | pAkt inh
Cc1cc(N2CCCCCC2)nc(-c2ccccc2O)n1 | 0% | -15% | -31% | -8 | -91%*
Cc1c(NC(=O)c2cc(-c3cccs3)on2)c(=O)n(-c2ccccc2)n1C | 0% | 23% | 4% | -12 | -83%*
COc1ccc(OC)c(NC(=O)CSc2nc(O)cc(=O)n2CC(C)C)c1 | x | -4% | -19% | -80* | i
O=S(=O)(NCCC1=CCCCC1)c1cccc2nsnc12 | -2% | u | -1% | 1 | i
CC(Sc1ncnc2sc(-c3ccccc3)cc12)C(=O)NCC1CCCO1 (configuration not stated) | 2% | 5% | -15% | -98* | i
Cc1nn(-c2ccccc2)c(Cl)c1C(=O)N1CCN(c2ncnc3c2cnn3-c2ccccc2)CC1 | -1% | 22% | 13µM* | u | i
O=S(=O)(/N=S1/CC=CCN1S(=O)(=O)c1ccccc1)c1ccccc1 (configuration not stated) | -1% | -1% | -11% | -72* | i
CC(=O)N1c2ccc(S(=O)(=O)N3CCC(C(=O)NCCc4ccc(Cl)cc4)CC3)cc2CC1C (configuration not stated) | 0% | u | 35µM* | 25 | i
Cn1nc(-c2ccc(OCC(=O)Nc3ccccc3)cc2)c2ccccc2c1=O | -2% | 25% | u | -20 | x
CCC(=O)N1c2ccccc2CC1C(=O)NCCc1ccc(OC)c(OC)c1 (configuration not stated) | 0% | x | x | -2 | x
Cc1cccc(C)c1NC(=O)c1cc(S(N)(=O)=O)c(Cl)cc1O | x | x | x | -6 | x
Cc1ccc(NC(=O)c2ccc(F)c(S(=O)(=O)N3CCOCC3)c2)cc1F | 0% | -46% | 35µM* | -13 | i
O=c1[nH]c2ccccc2n1CCCN1CCCCC1 | 0% | -2%[15.4 µM] | 19% | -31 | i
CCC1CN(C(=O)N2CCC(C(=O)NCCCc3ccccc3)CC2)c2cc(C)ccc2O1 (configuration not stated) | 0% | x | x | -69* | x
CCN(CC)CCCNC(=O)c1[nH]c(C)c(C(=O)NC2CCCCC2)c1C | 0% | u | 1% | -1 | -83%*
COc1cc(OC)c(Nc2cc(C)nc3ncnn23)cc1Cl | 5% | x | x | 3 | x
O=C(NCc1cccnc1)c1nn(-c2ccc(F)cc2)nc1CO | -6% | x | x | -16 | x
Cc1ccn2c(Nc3ccc(C(C)C)cc3)c(-c3cccs3)nc2c1 | 10% | x | x | -11 | x
Cc1nc(C)c(-c2csc(Nc3ccc(N)cc3)n2)s1 | 4% | -26% | -14% | -2 | i
COc1ccc(CCN2C(=O)c3[nH]nc(-c4ccccc4O)c3C2c2ccccc2)cc1 (configuration not stated) | -1% | x | x | -39 | x
CCOc1ccc(-c2nc(SCC(=O)Nc3cc(F)ccc3F)n3[nH]c(=O)cc3n2)cc1 | 3% | x | x | -6 | x
COCCNC(=O)CN(Cc1ccc(OC)cc1)C(=O)CCC(=O)Nc1nccs1 | 3% | -57% | 6% | 6 | i
Cc1cccc(N2CCN(c3nc4ccc(C)cc4n4cnnc34)CC2C)c1 (configuration not stated) | 6% | x | x | x | x
